Screens: PubChem, Broad Institute
MLL AF4-AF9 inh: blocks AF4 peptide binding to human AF9. P42568. AlphaScreen, biotin-AF4 peptide binding to FLAG-AF9. inhibition, % at 10 µM. 350,000 tested, 0.47% active. AID 651704;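 active = every replicate reaching a set inhibition limit, whatever the replicate mean, cut at about 25% in these data; inconclusive = mean inhibition reaches that limit but some replicates miss it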;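 note: 0% = plate neutral control median and 100% = total signal loss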
Target sequence (P42568 whole entry, looked up): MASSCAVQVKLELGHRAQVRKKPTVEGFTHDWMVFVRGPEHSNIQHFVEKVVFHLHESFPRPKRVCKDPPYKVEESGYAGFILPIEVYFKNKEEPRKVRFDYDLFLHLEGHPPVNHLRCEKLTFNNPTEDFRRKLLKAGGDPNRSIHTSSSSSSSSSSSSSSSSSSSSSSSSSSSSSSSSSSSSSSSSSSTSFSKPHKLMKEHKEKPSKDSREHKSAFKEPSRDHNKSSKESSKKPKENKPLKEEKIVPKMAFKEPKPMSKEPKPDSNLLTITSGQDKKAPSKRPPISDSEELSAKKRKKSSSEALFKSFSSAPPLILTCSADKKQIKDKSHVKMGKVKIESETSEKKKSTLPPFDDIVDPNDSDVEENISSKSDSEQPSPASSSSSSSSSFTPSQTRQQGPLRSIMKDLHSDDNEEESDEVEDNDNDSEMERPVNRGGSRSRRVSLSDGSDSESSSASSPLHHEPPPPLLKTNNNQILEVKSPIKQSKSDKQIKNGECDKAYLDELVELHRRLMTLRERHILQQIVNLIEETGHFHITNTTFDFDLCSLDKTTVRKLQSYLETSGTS
MITF act: MITF TRPM1 promoter activation in melanoma cells | SK-MEL-5 TRPM1-promoter luciferase, 24 h; % of positive control, neutral wells = 0 | activation, % at 12.5 µM | 300,000 tested, 0.75% active | AID 588334;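 active = mean activation of at least 80% with every replicate also reaching 80%; inconclusive = mean reaches 80% but some replicate falls short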;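 note: 0% = neutral control wells and 100% = parthenolide positive control wells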
Wnt bcat act: activators of Wnt/beta-catenin signaling. 300,000 tested, 1.2% active. activation, % at 9.35 µM. AID 743398. Wnt/beta-catenin reporter cell assay, activator, plate reader; in the data active = activation above about 30%, passing the limit was not always enough; inconclusive = no clear call, values can overlap the other calls;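 note: 0% = neutral control wells and 100% = positive control wells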
Ecoli rRNA inh: selective bacterial rRNA inhibition in E. coli | E. coli WT GFP vs humanized-ribosome RFP mutants, fluorescence, 24 h; stronger effect = lower value; DMSO median 0, no signal -100 | AID 720706 | GFP signal change (wild-type ribosome), % (concentration not given with the values) | 350,000 tested, 1.6% active;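 active = significant combined selectivity score with lowered wild-type GFP, culture density cut under 30%, mutant RFP and density less affected; inactive = any of these conditions unmet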
esBAF inh: inhibitors of esBAF chromatin remodeling in mouse ES cells. 350,000 tested, 2% active. reporter increase, % at 12.5 µM. Bmi1-luciferase knock-in reporter, 24 h; 100% = twice the neutral-well signal; in the data active = activation above about 40%; inconclusive = no clear call, values can overlap the other calls;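 note: 0% = median of the plate's neutral control wells and 100% = double that signal; a rise in the Bmi1 reporter signal indicates esBAF inhibition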
Active calls of the source: *; u = inconclusive; x = not tested or not shown. An excerpt weighted towards active compounds, which were near 3.7% of everything screened.

SMILES	MLL AF4-AF9 inh	MITF act	Wnt bcat act	Ecoli rRNA inh	esBAF inh
CC(=N)c1c(O)c2ccccc2oc1=O	4	16	8	-1	x
COC(=O)CC1C(=O)NCCN1C(=S)NC(=O)C(c1ccccc1)c1ccccc1 (stereo not drawn)	-2	12	0	-26*	x
Nc1c(C(=O)c2cccs2)oc2ccccc12	x	x	x	-4	54*
CN(C)c1ccccc1-c1csc(N2CCC(C(N)=O)CC2)n1	-5	97*	17	5	70*
CN1C(=O)c2cc(NC(=O)C3CCOCC3)ccc2OC[C@H]2O[C@@H](CC(=O)NCc3ccccc3F)CC[C@@H]21	x	x	x	4	-1
COc1ccc(C(=O)Nc2ccc3c4c(cccc24)CC3)cc1	x	87*	15	x	x
Cc1ccccc1Nc1cccc2nonc12	-3	3	-3	-40*	1
COc1ccc(-c2nc3ccccc3s2)cc1NC(C)=O	-5	68	36*	17	39
CCOc1ccc(OCc2cccc(C(=O)O)c2)cc1	-15	-93	-13	-24*	-83
CC(C)/C=C1\CC/C(=C\c2ccc(N(C)C)cc2)C1=O	0	62	-2	-1	x
COc1ccc(-c2cc3ccc(OC)cc3cn2)cc1	1	-16	7	-16	-65
O=C(Nc1ccc(-c2cnco2)cc1)c1ccc(Cl)cc1	0	x	-4	13	34
O=C(OCc1nc2ccsc2c(=O)[nH]1)c1ccccc1	1	6	4	4	x
Cc1nc(-c2ccc(NC(=O)C3CC3)cc2)cs1	2	u	14	3	49*
CCS(=O)(=O)N1CC2(C1)CN(S(=O)(=O)c1cccc(OC)c1)[C@H](CO)c1[nH]c3cc(OC)ccc3c12	-2	x	x	-7	x
CC(=O)c1cccc(NC(=O)CN(c2cccc(F)c2)S(C)(=O)=O)c1	x	-18	x	x	-2
COc1cc(C(=O)O/N=C2\C=CC(=O)C(C)=C2)cc(OC)c1OC	x	x	61*	x	-7
N#CC1=C(N)C(C#N)(C#N)[C@H](c2c(F)cccc2F)[C@H]2CC3(CC=C12)OCCO3	8	-8	-1	11	x
O=[N+]([O-])c1ccc(O)c(/C=N/Nc2ccccc2Cl)c1	1	35	u	-35	47*
O=[N+]([O-])c1cccc(NC(=S)NCc2ccncc2)c1	-7	4	-2	5	x
COc1cccc2sc(N(CCCN(C)C)C(=O)c3ccc(S(=O)(=O)N4CCc5ccccc5C4)cc3)nc12	29*	-47	-4	-57	x
CCOCc1nnc(NC(=O)CSc2ccccc2)s1	x	x	-2	x	-7
Cc1ccccc1OCC(=O)NCCCNC(=O)c1ccncc1	-3	-1	-2	0	8
COc1ccc(CNC(=O)C(=O)NCC(c2ccco2)N2CCOCC2)cc1 (stereo not drawn)	x	3	40*	x	6
C=CCNC(=S)Nc1ccc(N2CCOCC2)c(S(=O)(=O)Nc2ccccc2Cl)c1	-3	6	-1	-34*	-12
SMILES	MLL AF4-AF9 inh	MITF act	Wnt bcat act	Ecoli rRNA inh	esBAF inh
Cn1c(=NC(=O)COc2ccccc2)sc2cccc(F)c21	2	63	-2	13	57*
CN=C(c1ccc(C)cc1)n1c(=S)nc(-c2ccc(C)cc2)n(C)c1=S	-3	2	55*	6	83*
CCCCNC(=S)N(CCCO)Cc1cc2cc3c(cc2[nH]c1=O)OCCO3	-1	7	1	11	0
Cc1ccc(-c2cn(-c3ccccc3)c(=S)[nH]2)cc1C	7	123*	38*	6	u
CCOC(=O)c1oc2c(c1C)C(=O)CCC2	x	-8	1	x	x
O=C(N[C@@H]1C=C[C@H](CC(=O)N2CCC(Cc3ccccc3)CC2)O[C@H]1CO)c1cnccn1	2	x	x	-6	-3
N#Cc1cc2ccccc2nc1N	-1	-10	0	12	x
Clc1ccc(-c2ccc(SCc3ccccn3)nn2)cc1	x	116*	36*	x	51*
CCC(=O)Nc1cc(C(=O)OCC(=O)c2ccccc2Cl)ccc1C	x	x	35*	x	64*
C[C@@H]1CN([C@H](C)CO)C(=O)CCCn2nncc2CO[C@@H]1CN(C)CC1CCCCC1	-7	x	x	2	-13
NS(=O)(=O)c1cc(C(=O)Nc2ccc3c(c2)CCC3)ccc1Cl	3	113*	-3	-15	77*
CCOC(=O)c1cc2sccc2n1Cc1ccccc1	x	4	x	x	-9
Cc1cc(NC(=O)CSc2nc3c(cc2C#N)CCC3)no1	2	67	34*	13	26
CCOC(=O)NCc1ccc2[nH]c(C)cc2c1	-3	x	-3	2	-17
COC(=O)c1ccc(CSc2nnc(N)s2)cc1	x	32	x	x	30
C[C@@H]1CN([C@@H](C)CO)C(=O)c2cccc(NS(=O)(=O)c3ccccc3)c2O[C@@H]1CN(C)S(=O)(=O)c1ccccc1	-1	x	x	2	-2
CN(CCc1ccccn1)S(=O)(=O)c1ccccc1F	x	x	-5	x	-5
Nc1nc(Nc2ccccc2)nc(N2CCOCC2)c1[N+](=O)[O-]	x	-11	x	x	x
Cc1ccc(-n2ncc(C(=O)N3CCN(C(=O)c4ccco4)CC3)c2-n2cccc2)cc1	0	-10	-3	0	-3
CCOC(=O)c1ccc(N=Cc2nc(-c3ccccc3)oc2OC(C)=O)cc1	x	-15	x	x	15
CCOC(=O)c1ccc(COC(=O)CNS(=O)(=O)c2ccccc2)cc1	-3	10	-1	-4	x
COc1ccc(C(=O)Nc2nc3ccccc3s2)cc1	13	x	11	-45	-62
CCc1ccc2nc(N3C(=O)C(O)=C(C(=O)c4ccco4)C3c3cccs3)sc2c1 (stereo not drawn)	x	61	x	x	29
Cc1ccc(C(=O)CSc2nnc3n2CCCCC3)s1	1	46	22	-2	65*
Cc1ccc(C(=O)Cn2nnc(-c3cccs3)n2)cc1	2	43	40*	8	20
SMILES	MLL AF4-AF9 inh	MITF act	Wnt bcat act	Ecoli rRNA inh	esBAF inh
Clc1cccc(CN2CCN(Cc3nc(CCc4ccccc4)no3)CC2)c1	-2	-7	-2	-32*	5
O=C(CSC1=NCCS1)Nc1cccc2ccccc12	x	-7	-4	x	-1
CN1CCC(NC(=O)c2cc(-c3cccc(Br)c3)nc3ccccc23)CC1	1	3	-3	-23*	-6
COc1cc(/C=N/Nc2nc3ccccc3o2)cc(OC)c1O	x	x	x	x	14
CCCC(=O)Nc1sc2c(c1C#N)CCCC2	x	70	x	x	53*
Cc1ccc(OCCn2c(=O)sc3ccccc32)cc1	x	92*	23	x	76*
